From PubChem BioAssay
ATXN viability: cell viability loss in ATXN counter-screen; S2 cells (HEK-293 line with an ATXN2-luciferase reporter) viability, CellTiter-Fluor protease fluorescence, 24 h; Potency, µM (top dose mostly 56.7 µM), usual class: cytotoxic; 0.49% of 400,000 active; further: nearly all actives have a fitted effect of over 40% in size
RORgamma inh: ROR gamma (mouse) transcription inhibition; Drosophila S2 Gal4-RORgamma UAS-luciferase reporter, 20 h; Potency, µM (highest dose often 53.6 µM), inactives show at the top dose activity change, negative = inhibition, hits mostly inhibitors; 5.4% of 310,000 active; AID 2551; further: on the % scale 0 is the no-effect control and ±100 the full control effect; nearly all actives have a fitted effect of over 60% in size
Target sequence (P51450 whole entry, looked up, the tested form may be a part): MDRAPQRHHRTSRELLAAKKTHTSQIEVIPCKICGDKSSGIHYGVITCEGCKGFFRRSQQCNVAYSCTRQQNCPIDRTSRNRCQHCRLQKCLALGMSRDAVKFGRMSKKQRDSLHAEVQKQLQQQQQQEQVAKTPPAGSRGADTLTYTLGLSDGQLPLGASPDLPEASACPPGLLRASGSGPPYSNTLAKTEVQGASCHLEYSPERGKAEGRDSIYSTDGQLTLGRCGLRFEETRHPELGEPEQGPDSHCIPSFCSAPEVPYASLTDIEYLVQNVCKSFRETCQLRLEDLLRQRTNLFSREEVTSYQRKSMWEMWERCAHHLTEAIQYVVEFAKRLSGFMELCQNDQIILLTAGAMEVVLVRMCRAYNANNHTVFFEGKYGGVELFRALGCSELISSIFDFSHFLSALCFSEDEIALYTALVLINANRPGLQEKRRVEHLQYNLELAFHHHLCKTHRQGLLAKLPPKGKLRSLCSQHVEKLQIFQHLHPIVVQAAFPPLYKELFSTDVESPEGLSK
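Luciferase reporter read in Schneider cells carrying Gal4-RORγ (mouse) and UAS-Photinus luciferase; cells given compound 1 h before 700 uM copper sulfate induction, then incubated 20 h at ambient temperature.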
TGFb SMAD3 inh: blocks TGF-b signaling | HepG2 CAGA-GFP TGF-b/SMAD3 reporter, GFP fluorescence, 18 h; TGF-beta stimulated, 500 pg/mL final | Potency, µM (top dose mostly 46.1 µM), inactives show top-dose activity, negative = inhibition, most hits filed as inhibitors | 1.2% of 410,000 active | AID 588855; further: on the % scale 0 is the no-effect control and ±100 the full control effect; nearly all actives have a fitted effect of over 65% in size
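Cell-based qHTS in HEPG2 carrying a CAGA-GFP Smad reporter; compounds added before 500 pg/mL final TGF-beta, 18 h incubation at 37 degrees C, GFP fluorescence quantified per cell by imaging cytometry.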
Gal4-VP16 FLuc: counter-screen for ROR gamma inhibitors: Gal4-VP16 reporter | Drosophila S2 Gal4-VP16 UAS-luciferase, luminescence, 20 h | Potency, µM (doses to about 53.6 µM), for the others: at the top dose activity, negative = inhibition, usual class: inhibitors | 3.5% of 310,000 active | AID 2546;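 further: Gal4-VP16 expression switched on by copper sulfate through the metallothionein promoter; on the % scale 0 is the no-effect control and ±100 the full control effect; nearly all actives have a fitted effect of over 50% in size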
ATXN2 expr inh: ATXN2 expression inhibition; HEK-293 ATXN2-luciferase reporter, luminescence, 24 h; Potency, µM (titrated, usually from 57 µM), for inactives: at the top dose activity change, negative = inhibition, usual class: inhibitors; 0.72% of 360,000 active; further: on the % scale 0 is the no-effect control and ±100 the full control effect; nearly all actives have a fitted effect of over 55% in size
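ATXN2-luciferase reporter cells (luciferase flanked by upstream and downstream ATXN2 gene portions) were treated 24 h at 37 °C with compounds at up to 57 uM. SteadyGlo luminescence gave expression; GF-AFC fluorescence gave viability.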
HepG2 tox: kills HepG2 cells in TGF-b inhibitor counter-screen; HepG2 CAGA-GFP viability, ATP luminescence, 18 h; Potency, µM (doses to about 46.1 µM), for the others: top-dose activity change, negative = cytotoxicity, most hits filed as cytotoxic; 0.76% of 410,000 active
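CellTiter-Glo luminescence gave cytotoxicity after 18 hours at 37 degrees C. The cells were HepG2 CAGA-GFP in 1% FBS DMEM, stimulated with 500 pg/mL TGF-beta after compound addition. %Activity was normalised to no-cell wells (complete cell-killing) and DMSO (no toxicity), and curves were fitted and classified.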
Active calls of the source: *; i = inactive; ? = inconclusive; nt = no result shown; [ ] = dose if it differs, or a comment. In the library only some 6.1% were active in any assay of this set; here they are far more common. The call rests on the fitted dose curve; in most records, active means well fitted curve in the direction sought with a large enough effect; inconclusive means small, poorly fitted or top-dose-only effect, or another doubt; inactive means no such curve, though single readings can be large; an effect the other way counts as inactive or inconclusive. Potency means the concentration at half of the fitted maximal effect.

SMILES	ATXN viability	RORgamma inh	TGFb SMAD3 inh	Gal4-VP16 FLuc	ATXN2 expr inh	HepG2 tox
O=C(CCCCCNC(=S)Nc1ccc(Cl)cc1)C[N+](=O)[O-]	i	-10%	13%	0%	5%	13%
Cc1cccc2cc(CN(CC3CCCO3)C(=O)c3cccc(F)c3)c(N(C)C)nc12 (stereo not given)	i	nt	nt	nt	nt	nt
O=C(NCC1CCCCC1)C1(CC2CC(c3cccc(Br)c3)=NO2)CCNCC1 (stereo not given)	nt	25%	?	-6%	?	16µM*
O=C(CSC1=Nc2ccccc2C2=NC(CCC(=O)NC3CCCCC3)C(=O)N12)Nc1cccc(Cl)c1 (stereo not given)	i	nt	-11%	nt	-2%	-18%
CCN(CC)CCNc1ncnc2c1sc1nc(N3CCOCC3)c3c(c12)CC(C)(C)SC3	nt	?	-19%	?	nt	-9%
Cc1nnc(NC(=O)c2ccccc2)s1	i	nt	19%	nt	15%	-8%
COC(=O)[C@H](c1ccccc1Cl)N1CCc2sccc2C1	i	-17%	12%	0%	-2%	1%
COc1cc(O)c(C(CC(=O)N2CCCC(C)C2)c2ccc3c(c2)OCO3)c(OC)c1 (stereo not given)	i	3.5µM*	-1%	-7%	-1%	5%
O=[N+]([O-])c1cccc(/C=N/n2c(C3CCCCC3)n[nH]c2=S)c1	i	4µM*	-24%	4.5µM*	10%	-24%
CCCCNC(=O)C1CCC(Cn2c(=O)c3sccc3n(CC(=O)N3CCCC3)c2=O)CC1 (stereo not given)	i	nt	8%	nt	10%	0%
COc1ccc(CCNC(=O)c2cccc(-n3cnc4cccnc43)c2C)cc1OC	nt	nt	-17%	nt	nt	-9%
O=C1C(C2=C(O)c3ccccc3C2=O)=Nc2ccccc21	?	-29%	268%	?	?	11µM*
COc1ccc(CCNC(=S)Nc2ccc(C(C)C)cc2)cc1	i	2.5µM*	16µM*	?	nt	-72%
CCOC(=O)c1cccc(NC(=O)Cn2c(=O)nc(-c3ccccc3F)c3cc(Cl)ccc32)c1	nt	nt	13%	nt	nt	-1%
CCS(=O)(=O)N1Cc2ccccc2CC1C(=O)Nc1nnc(SCc2c(Cl)cccc2Cl)s1 (stereo not given)	i	5µM*	?	6.3µM*	12%	-28%
COC(=O)c1sccc1NC(=O)c1ccc2c(c1)OCO2	i	3%	3%	0%	-5%	-14%
O=C(Nc1ncc(Cc2ccc(Cl)cc2Cl)s1)c1ccc([N+](=O)[O-])cc1	i	2.2µM*	14%	3.5µM*	-19%	14%
COc1cc2[nH]c(=S)nc(NCCc3ccc(S(N)(=O)=O)cc3)c2cc1OC	i	0%	-6%	-13%	1%[11.3 µM]	0%
CC(C)c1ccc(-c2noc(C3CCCN(C(=O)c4ccc(F)cc4F)C3)n2)cc1 (stereo not given)	i	?	?	8.9µM*	4%	-32%
CC(C)(C)c1ccc(C(=O)Nc2ncn[nH]2)cc1	i	4µM*	-4%	?	37%	3%
O=C1NC[C@@H](Cc2cccc3ccccc23)N(CCc2cc(C(F)(F)F)cc(C(F)(F)F)c2)C1=O	nt	-30%	13µM*	-4%	?	-119%
CN(C)c1ncc2nc(-c3ccc(F)cc3)c(=O)n(C3CC3)c2n1	nt	5%	nt	8%	nt	nt
COc1cc(/C=N/NC(=O)c2c(-c3ccccc3)noc2C)ccc1O	i	6%	-6%	9%	-3%	0%
CC1=NN(C(=O)Cn2nc([N+](=O)[O-])c(Br)c2C)C(O)(C(F)(F)F)C1 (stereo not given)	i	10µM*	-26%	?	4%	-47%
COc1ccc(/C=C\C(=O)c2c(O)ccc3c(C)cc(=O)oc23)cc1OC	i	13µM*	?	?	-1%	-53%
COc1ccc(NC(=S)N2CCCN(Cc3cccc(Cl)c3)C2)cc1	i	13µM*	-8%	3%[10 µM]	-16%	-3%
